Screen size: about 140,000 compounds; about 680 (0.49%) were called active. No stated cut-off is given here; in the data, active means activation above about 5% (passing the limit was not always enough); inactive means the rest. This excerpt belongs to a sample that is enriched for actives.

Sequence of Galanin receptor type 2 (Homo sapiens) (O43603 whole entry, looked up): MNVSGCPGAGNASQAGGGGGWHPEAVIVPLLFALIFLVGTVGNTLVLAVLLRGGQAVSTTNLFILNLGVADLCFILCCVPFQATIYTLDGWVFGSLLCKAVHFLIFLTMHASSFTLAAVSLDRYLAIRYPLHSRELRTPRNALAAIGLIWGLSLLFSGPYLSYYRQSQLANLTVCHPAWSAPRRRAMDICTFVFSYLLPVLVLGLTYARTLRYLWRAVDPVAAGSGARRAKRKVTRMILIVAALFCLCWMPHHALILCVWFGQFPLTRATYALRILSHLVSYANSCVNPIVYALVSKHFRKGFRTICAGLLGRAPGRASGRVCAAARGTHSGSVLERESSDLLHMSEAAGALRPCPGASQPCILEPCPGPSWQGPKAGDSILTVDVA

This experiment addresses Galanin receptor type 2 (Homo sapiens) (UniProt O43603). As to the kind of experiment: human galanin receptor 2 activators – cell-based, primary screen (AID 803).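 Further: 0% = vehicle buffer wells and 100% = reference agonist at full effect.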 The note with it: GALR2-expressing cells, agonist activation read-out; at 5.6 µM; active compounds read high.
For `COc1cc(NC(=O)c2cc([N+](=O)[O-])ccc2Br)ccc1NC(=O)c1ccco1`, the activation is -2.01% (inactive).
As for `Cc1cc(F)ccc1S(=O)(=O)N1CCCOC1CNC(=O)C(=O)NCCC1=CCCCC1` (stereo unspecified), the figure is -0.65% (inactive).
As to `CCCNC(=O)c1c(N)n(-c2ccc(S(N)(=O)=O)cc2)c2nc3ccccc3nc12`, the activation was 35.1% (active).
`COc1ccc(OCc2cn3c(C)cc(C)nc3n2)cc1`: the activation is -0.2% (inactive).
Regarding `CCOc1ccc(Br)cc1S(=O)(=O)Nc1ccc(C(=O)OC(C)C(=O)N(C)c2ccccc2)cc1` (stereo unspecified), the activation was -0.52% (inactive).
As for `O=C(Nc1ccccc1F)c1ccccc1-c1ccccc1`, the figure is -0.61% (inactive).
As for `Cc1ccc(CCC(=O)Nc2ncc(Cc3cc(Cl)ccc3Cl)s2)o1`, the figure is 8.73% (active).
Consider `Cc1csc(NC(=S)Nc2cccc(Cl)c2)n1`, for which the activation is -0.28% (inactive).
`Cc1cccn2c(=O)c3cc(C#N)c(=O)n(CCCN4CCOCC4)c3nc12`: the activation is 2.81% (inactive).
To `O=C(COC(=O)CCCNC(=O)c1ccc(Cl)cc1)Nc1cc(Cl)ccc1Cl` belongs -0.66% (inactive); to `CC1(C)CC(=O)C=C(NCCCNC2CCCCC2)C1`, -0.48% (inactive); to `CCOC(=O)c1c(C)c(C(=O)NCCc2ccc(S(N)(=O)=O)cc2)c(C)n1CC`, -2.14% (inactive).
As to `CCCCOc1ccc(C(=O)NCc2ccco2)cc1`, the activation was -1.35% (inactive).
To `CCOc1ccc2nc(Nc3nc4ccc(NC(C)=O)cc4s3)sc2c1` belongs 35.2% (active); to `CCOc1ccc(NC(=O)COc2ccc(C(=O)NC3CCCc4ccccc43)cc2OC)cc1` (stereo unspecified), -0.21% (inactive).
Consider `COCC(=O)N=Nc1c(O)[nH]c2ccccc12`, for which the activation was -0.5% (inactive).
To `CC(Oc1ccccc1)C(=O)Nc1oc(-c2ccco2)c(-c2ccco2)c1C#N` (stereo unspecified) belongs -0.85% (inactive).
As for `CCCn1c(=O)c2c(C(F)(F)F)cc(-c3cccs3)nc2n(CCC)c1=O`, the figure is 6.87% (active).
Regarding `O=C(/C=C/c1ccc(Cl)cc1)N1CCN(c2ccccc2[N+](=O)[O-])CC1`, the activation was -1.19% (inactive).
As for `O=C(Cc1cccs1)Nc1nnc(SCc2ccc(F)cc2)s1`, the activation was 1.11% (inactive).
On to `COc1ccc2nc(Nc3nc4ccc(NC(C)=O)cc4s3)sc2c1`, for which the activation is 2.62% (inactive).
As for `C/C(CC(=O)Nc1cccc(F)c1)=N\NC(=O)C(=O)NC1CCCCC1`, the figure is -0.33% (inactive); as for `CCCCOc1ccc(C(=O)NCC(=O)OCC(=O)N2CCN(S(=O)(=O)c3ccc(C)cc3C)CC2)cc1`, 7.56% (active).
To `Cc1ccc(C(=O)NC(=S)NCCN2CCOCC2)cc1` belongs -1.71% (inactive).
To `COc1ccc(NC(=O)CN2C(=O)C(c3ccccc3)=NC23CCCCCC3)cc1OC` belongs -2.09% (inactive); to `Cc1noc(/C=C/c2ccco2)c1S(=O)(=O)N1CCC(C(=O)Nc2ccc(Cl)cn2)CC1`, -1.28% (inactive); to `C/C(CCC(=O)OC[C@H]1O[C@H](C#Cc2ccccc2)C=C[C@@H]1Oc1ccc(C)cc1)=N\OC[C@@H](O)[C@H]1O[C@@H]2OC(C)(C)O[C@@H]2[C@H]1O`, -0.18% (inactive).
Regarding `CC(Sc1cccc[n+]1[O-])C(=O)Nc1cccc(S(=O)(=O)N2CCOCC2)c1` (stereo unspecified), the activation is -0.5% (inactive).
To `Cc1cc(-c2cccs2)nc(-n2cccc2)n1` belongs -2.57% (inactive); to `CC1(C)CC(=O)C=C(NCCN2CCNCC2)C1`, 33.1% (active).
As for `COc1cc(NC(=S)NCCSc2ccc(C)cc2)cc(OC)c1`, the figure is -1.5% (inactive); as for `COc1ccc(C(=O)CN2C(=O)NC(C)(c3ccc(C)cc3)C2=O)cc1OC` (stereo unspecified), 10.3% (active); as for `CCCCN1C(=O)c2ccc(C(=O)Nc3ccc(S(=O)(=O)N(C)C)cc3)cc2C1=O`, -1.35% (inactive).
For `CCC(CC)C(=O)N1CCN(c2cccc(C)c2C)CC1`, the activation was -1.21% (inactive).
As for `CC(=O)Nc1ccc(/C(C)=N/NC(=O)CN(c2ccccc2Br)S(C)(=O)=O)cc1`, the activation was -0.42% (inactive).
As for `CSc1nc(C)cc(SC(C(C)=O)C(=O)Nc2ccccc2)n1` (stereo unspecified), the figure is -0.36% (inactive).
As for `C=CCn1c(Oc2ccc(C(=O)OC)cc2)nc2c1c(=O)n(C)c(=O)n2C`, the figure is 16.4% (active).
To `N#Cc1ccccc1NC(=O)c1cccc(COc2ccc(Cl)cc2Cl)c1` belongs -1.81% (inactive); to `COc1cc(/C=N\NC(=O)c2nonc2N)c(OC)cc1Br`, -0.75% (inactive); to `Cc1cnc(NC(=O)CSc2nnc(-c3ccc(Cl)cc3Cl)n2N)s1`, -1.9% (inactive).
With `O=c1oc2cc(O)ccc2cc1-c1ccc(F)cc1`, the activation was 14.9% (active).
For `CCCn1nc(NS(=O)(=O)c2ccccc2)c2cc3cc(C)ccc3nc21`, the activation is -2.05% (inactive).
As for `Cc1ccc(-c2cc(C(=O)NCc3cn(C)nc3C)c3cc(Br)ccc3n2)cc1`, the figure is 5.13% (active); as for `O=C(CSc1ccccc1)Nc1cc(Cl)ccc1Oc1ccccc1`, -0.74% (inactive); as for `CC(=O)NCCC(=O)Nc1nc(C)c(Cc2ccc3c(c2)OCO3)s1`, -0.64% (inactive).
Regarding `CCOc1cc(NC(=O)c2cnccn2)c(OCC)cc1NC(=O)c1ccc(C)cc1`, the activation was 22.8% (active).
To `Cc1nc2nc(SCC(=O)NCc3ccco3)nn2c(C)c1Cc1ccccc1` belongs 0.05% (inactive).
To `Cc1ccc(C)c(N2CCN(S(=O)(=O)c3ccc4c(c3)oc(=O)n4C)CC2)c1` belongs -1.17% (inactive); to `CCOc1cc(C2C(C(=O)OC)=CN(C3CCCC3)C=C2C(=O)OC)cc(Br)c1O`, 2.25% (inactive).
With `CC(C)(C)OC(=O)c1c(N)n(CCCN2CCCC2=O)c2nc3ccccc3nc12`, the activation is 3.75% (inactive).
As to `Cc1cc(O)ccc1NC1=CC(=O)CC(C)(C)C1`, the activation is -0.24% (inactive).
As to `CCN(/N=C/c1ccc(N(C)C)cc1)c1nc2ccccc2[nH]1`, the activation was -1.85% (inactive).
For the compound `COc1ccc(C(=O)Cn2nnc(-c3ccc(N4CCOCC4)cc3)n2)cc1OC`, the activation was -0.59% (inactive).
To `CCOc1ccc(C(O)Cn2c(=N)n(CCN3CCCCC3)c3ccccc32)cc1` (stereo unspecified) belongs 25.8% (active); to `Cc1cccc(C(=O)NC(=S)N2CCN(c3ccc([N+](=O)[O-])cc3)CC2)c1`, 0.09% (inactive).
As for `COc1ccc(/C(N)=N/OC(=O)CCCc2ccccc2)cc1`, the figure is -0.21% (inactive).
On to `CCOc1ccc2nc(SC(CC)C(=O)Nc3cc(C)on3)sc2c1` (stereo unspecified), for which the activation was -1.01% (inactive).
To `COC(=O)C1=CN(C)C=C(C(=O)OC)C1c1ccc(Cl)cc1Cl` belongs 7.44% (active).
To `CC(C)NC(=O)C(=O)NCCCOC(C)C` belongs -1.05% (inactive); to `Cc1ccc2nc(-c3ccccc3)cc(C(=O)O)c2c1`, -0.75% (inactive); to `O=C(NCCc1ccccc1)/C(=C\c1ccc([N+](=O)[O-])cc1)NC(=O)c1ccccc1`, -1.62% (inactive).
Regarding `C/C(=N\N=C(N)N)c1ccc(Cl)cc1`, the activation was -2.59% (inactive).
In the case of `CC(C)(C)c1ccc(C(=O)CSc2ncn[nH]2)cc1`, the activation was -1.49% (inactive).
To `Cc1ccc2nc(NC(=O)C3CCN(S(=O)(=O)c4ccc5c(c4)oc(=O)n5C)CC3)sc2c1` belongs -1.18% (inactive); to `O=S(=O)(O)c1nc2ccccc2n1Cc1ccc(Cl)cc1`, -2.3% (inactive).
To `Cc1csc(NC(=O)c2ccc(-c3ccc(Cl)cc3Cl)o2)n1` belongs 8.53% (active); to `COCCNC(=S)N/N=C/c1c(C)[nH]c2ccccc12`, -0.61% (inactive); to `O=C1c2cccc3cccc(c23)N1CN1CCN(c2ccccn2)CC1`, -1.31% (inactive).
To `O=S(=O)(c1ccc(F)cc1)N1CCN(C(=S)NC2CCCC2)CC1` belongs -1.23% (inactive); to `O=C(NC(=S)Nc1ccc(NC(=O)c2cccs2)cc1)c1ccc([N+](=O)[O-])cc1`, 13.8% (active); to `CCN(CC)c1ccc(S(=O)(=O)N2CCOCC2)cc1NC(=O)CSc1cccc[n+]1[O-]`, -0.35% (inactive).
For the compound `COc1cccc(N2CCN(C(=O)Nc3ccc4c(c3)NC(=O)CO4)CC2)c1`, the activation was -2.77% (inactive).
As for `CCOc1ccccc1NC(=O)c1cccnc1`, the activation is 0.49% (inactive).
For `N#Cc1c(C(F)(F)F)cc(-c2ccccc2)nc1SCC(=O)N1CCOCC1`, the activation was -2.74% (inactive).
In the case of `CNC(=S)NNC(=O)c1sccc1OCc1ccccc1`, the activation is -1.56% (inactive).
As to `N#Cc1c(NC(=O)c2ccc(N3CCOCC3)c([N+](=O)[O-])c2)sc2c1CCCC2`, the activation is -1.06% (inactive).
As for `C=CCn1c(N)c(C(=O)OCC(C)C)c2nc3ccccc3nc21`, the figure is -3.82% (inactive); as for `Cc1ccc(Cc2c(C)nc3nc(SCC(=O)NCCN4CCOCC4)nn3c2C)cc1`, 24.8% (active).
In the case of `CCC(=O)Nc1c(S(=O)(=O)c2ccccc2)c2nc3ccccc3nc2n1Cc1ccccc1`, the activation is 2.15% (inactive).
As for `O=C(CCc1ccc(S(=O)(=O)N2CCOCC2)cc1)NN=C1CCCCCCC1`, the figure is -0.53% (inactive); as for `C=CCOc1nc2c(c(=O)n(C)c(=O)n2C)n1Cc1ccc(Cl)cc1Cl`, 1.61% (inactive).
With `COC(=O)c1ccc(NC(=O)C(C)N2C(=O)c3ccccc3C2=O)cc1` (stereo unspecified), the activation was 8.37% (active).
To `CC12CN3CC(C)(CN(C1)C3c1ccc(Cl)cc1Cl)C2=O` (stereo unspecified) belongs -0.09% (inactive).
To `Cc1sc2nc(COC(=O)C(NC(=O)c3ccc(Cl)cc3Cl)C(C)C)[nH]c(=O)c2c1C` (stereo unspecified) belongs -1.47% (inactive); to `O=C(Oc1ccccc1Cl)c1ccc(N2CCOCC2)c([N+](=O)[O-])c1`, -1.48% (inactive).
Consider `COCCCNC(=S)NC(=O)c1ccc([N+](=O)[O-])cc1`, for which the activation is -2.33% (inactive).
As for `Cc1c(C(=O)c2cccc([N+](=O)[O-])c2)c2ccccn2c1CCC#N`, the figure is 0.65% (inactive).
To `Cc1cccc2cc(CN(Cc3ccc4c(c3)OCO4)Cc3nnnn3C3CCCC3)c(=O)[nH]c12` belongs 5.7% (active); to `O=C(COC(=O)Cn1cnc2ccccc2c1=O)NCC12CC3CC(CC(C3)C1)C2`, -1.72% (inactive).
With `C=CCn1c(P(C)(=O)O)nc2ccccc21`, the activation was -0.16% (inactive).
As for `CCCc1cc(=O)[nH]c(SCC(=O)N2CCN(S(=O)(=O)c3ccc(C)cc3C)CC2)n1`, the activation is 2.71% (inactive).

Values taken from PubChem BioAssay AID803 (The Scripps Research Institute Molecular Screening Center, 2007).
